High-throughput results deposited in PubChem by The Scripps Research Institute Molecular Screening Center.
Most compounds without a hit are left out; they make up all but 4.8% or so of the library.
hgDAF12 agonist = hgDAF-12 agonism, primary luciferase screen; HEK293 GAL4-hgDAF12 UAS-luciferase reporter, agonist luminescence; normalized to butyrate control; activation, % at 6.8 µM; 1.8% of 370,000 active; AID 687014;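 active means activation above a cutoff set at the mean of all screened compounds plus 3 SD, cut at about 10% in these data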;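 further: 0% = DMSO wells and 100% = sodium butyrate wells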
DAX1 inh-1 = inhibits human nuclear receptor DAX1; P51843; HEK293 Gal4-DAX1 luciferase reporter, luminescence; inhibition, % at 6.75 µM; 0.99% of 340,000 active; AID 504766;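 active means inhibition above the mean over all tested compounds plus 3 SD, cut at about 4.2% in these data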;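 further: 0% = DAX1-transfected cells with DMSO and 100% = empty-vector control cells with DMSO; inhibition shows as a rise in luminescence from relieved DAX1 repression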
Target sequence (P51843 207-470 limits assumed): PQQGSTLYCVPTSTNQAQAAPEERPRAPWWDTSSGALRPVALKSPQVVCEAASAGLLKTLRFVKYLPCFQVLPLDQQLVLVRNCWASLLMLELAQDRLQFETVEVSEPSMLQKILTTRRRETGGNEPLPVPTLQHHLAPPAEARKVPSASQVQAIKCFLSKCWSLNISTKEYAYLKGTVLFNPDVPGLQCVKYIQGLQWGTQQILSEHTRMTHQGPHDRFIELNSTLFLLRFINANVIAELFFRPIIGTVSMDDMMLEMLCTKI
hcDAF12 agonist = activators of H. contortus DAF-12 nuclear receptor; HEK293 hcDAF-12 lit1-tk-luc reporter, luminescence; 0% DMSO, 100% Δ7-dafachronic acid; activation, % at 6.8 µM; 1.4% of 370,000 active; AID 652067;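 active means activation above the mean of all tested compounds plus 3 SD, cut at about 5.5% in these data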;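 further: 100% = response to 3 µM Δ7-dafachronic acid high control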
DAX1 inh-2 = inhibitors of DAX1 repression of SF-1 activated StAR promoter; HEK293T StAR-luciferase reporter, SF-1/DAX-1 repression relief; inhibition, % at 6.8 µM; 1.1% of 370,000 active; AID 652010;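 active means inhibition above the mean over all tested compounds plus 3 SD, cut at about 3.6% in these data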;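 further: 0% = DAX-1 cells with DMSO and 100% = cells lacking DAX-1 with DMSO; higher inhibition means more luminescence from relief of DAX-1 repression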
SMARCA2 activ = activators of SMARCA2 function; AID 652017; MG213 cells, MMTV-luciferase reporter, dexamethasone, overnight; 1% of 370,000 active; activation, % at 9.1 µM; in the data active means activation above about 7.8%;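 further: 0% = vehicle wells and 100% = reference activator wells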
ssDAF-12 act = S. stercoralis DAF-12 activation, primary screen; HEK293 ssDAF-12/GRIP1 lit1-tk-luc reporter, luminescence; % of 3 µM dafachronic acid response; activation, % at 6.8 µM; 1% of 370,000 active; AID 652126;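 active means activation above the mean over all tested compounds plus 3 SD, cut at about 0.9% in these data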;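 further: 0% = DMSO-only wells and 100% = 3 µM delta7-dafachronic acid wells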
DAX1 conf = confirmation of human DAX1 (NR0B1) inhibitors. shares compounds with DAX1 inh-2. HEK293T StAR-promoter luciferase reporter, SF-1/DAX-1 repression. inhibition, % at 6.8 µM. 87% of 2,400 active;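 active means inhibition above the average of every tested compound plus 3 SD, cut at about 3.8% in these data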;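 further: 0% = DAX-1 cells with DMSO and 100% = no DAX-1 control cells with DMSO; active compounds raise luminescence by relieving repression of the StAR reporter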
SF1 mutant ctr = nonselective inhibitor or artifact in SF-1 mutant DAX1 counter-screen; 78% of 2,400 active; AID 652136; shares compounds with DAX1 inh-2; HEK293 StAR-luciferase, SF-1 AF2 mutant, luminescence; inhibition, % at 6.8 µM;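 active means inhibition above the mean of all tested compounds plus 3 SD, cut at about 3% in these data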;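 further: 0% = DAX-1 transfected cells with DMSO and 100% = cells without DAX-1 with DMSO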
SMARCA2 act conf = SMARCA2 activation, confirmation screen | shares compounds with SMARCA2 activ | MG213 cells, MMTV-luciferase with dexamethasone, luminescence, overnight; MG213 cells expressing E1A, Rb sequestered; DMSO wells 0%, reference activator 100% | activation, % at 9.1 µM | 30% of 3,500 active | AID 652260;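 active means activation above its plate's cutoff, the mean activation of tested wells plus 3 SD, cut at about 7.9% in these data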
VP16 Luc act = GAL4-VP16 reporter activation counter-screen. activation, % at 9.1 µM. AID 686939. 41% of 3,500 active. shares compounds with SMARCA2 activ. HEK293 GAL4-VP16 pG5luc reporter, luciferase luminescence; scaled: DMSO wells 0%, SAHA wells 100%;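 active means activation above the solvent-only control well mean plus 3 SD, averaged across control plates, cut at about 5.2% in these data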
LXR ag = activates human LXR-beta, counter-screen for hcDAF-12 agonists; shares compounds with hcDAF12 agonist; HEK293 Gal4-LXR tk-luc reporter, luminescence, 24 h; normalized: DMSO 0%, positive control 100%; activation, % at 6.8 µM; 3,400 tested, under 10 active; AID 743027;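 active means mean percent activation of the reporter above a cutoff set as the average over tested compounds plus their standard deviation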
hcDAF12 ag = hcDAF-12 agonism, confirmation assay; shares compounds with hcDAF12 agonist; HEK293 hcDAF-12 lit1-tk-luc reporter, luminescence; % of Δ7-dafachronic acid response; activation, % at 6.8 µM; 61% of 3,400 active; AID 743032;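 active means mean activation across triplicate tests above the threshold derived from the earlier primary screen, cut at about 5.5% in these data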;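 further: 0% = DMSO only wells and 100% = 3 µM Δ7-dafachronic acid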
Starred values were filed as active, the others as inactive; x = no result shown; ! = a repeat was not active.

SMILES	hgDAF12 agonist	DAX1 inh-1	hcDAF12 agonist	DAX1 inh-2	SMARCA2 activ	ssDAF-12 act	DAX1 conf	SF1 mutant ctr	others
O=C(CNCc1c(F)cccc1F)N1CCC2(CC1)OCCO2	10	x	3	3	8.6*	1	x	x	SMARCA2 act conf=16*;VP16 Luc act=3
CCCCn1c(=O)c(C(=O)Nc2ccccc2)c(O)c2ccccc21	2	1	7.1*	0	-3	0	x	x	LXR ag=0;hcDAF12 ag=7.6*
CC(Cc1ccccc1)/[N+]([O-])=C\c1ccc(C(F)(F)F)cc1 (centres undefined)	5	2	1	1	9.2*	-1	x	x	SMARCA2 act conf=11*;VP16 Luc act=6.3*
Cn1c(O)c(C=NCCN2CCN(C(=O)c3ccccc3)CC2)c(=O)n(C)c1=O	4	0	-2	0	2	-1	x	x
O=c1c2ccccc2nc(Cc2ccccc2)n1-c1ccc(O)cc1	-2	2	-2	-1	0	-2	x	x
NNCc1ccccc1	2	0	3	5.0*!	-4	-1	2	2.9*
CN1CCc2c([nH]c3ccccc23)C1	7	-1	5	-1	1	-1	x	x
CCn1c(O)c(C=Nc2cc(Cl)ccc2Cl)c(=O)n(CC)c1=O	3	0	6.8*	0	-1	0	x	x	LXR ag=0;hcDAF12 ag=1
Cc1c(C(c2ccc(O)cc2)c2c(O)c3ccccc3oc2=O)c(=O)n(-c2ccccc2)n1C (centres undefined)	-1	-1	-1	0	1	-1	x	x
CS(=O)(=O)c1ccc(C2=C(CNC(=O)c3cccnc3)[C@H]3CC[C@@H](C2)N3Cc2ccccc2)cc1	-2	0	0	2	13*	-1	x	x	SMARCA2 act conf=-3;VP16 Luc act=0
CCN(CC)C(=O)c1ccc(NC(=O)CCCSc2ccccc2)cc1	0	0	0	0	-3	-2	x	x
N#Cc1cn(C2OC(CO)C(O)C2O)c2ncnc(N)c12 (centres undefined)	7	-3	-4	-15	8.5*	-2	x	x	SMARCA2 act conf=17*;VP16 Luc act=-4
Cc1ccc2c(c1)NP(=S)(Oc1ccccc1)N2 (centres undefined)	12*	4.5*	7.5*	8.0*	10*	1.0*	6.5*	2.9*	SMARCA2 act conf=1;VP16 Luc act=3;LXR ag=0;hcDAF12 ag=3
O=C1NC(=O)C(CCc2ccncc2)(C2CCCCC2)C(=O)N1	-2	0	0	0	0	-2	x	x
O=C(c1cc2cc3ccc(Cl)cc3nc2o1)N1CCC2(CC1)OCCO2	-1	0	0	0	2	0	x	x
Cc1c(NP(=O)(C(C)(C)C)C(C)(C)C)c(=O)n(-c2ccccc2)n1C	-1	1	-1	-1	-1	-1	x	x
CN(C)C(=O)Oc1ccc(OC(=O)N(C)C)cc1	2	0	0	0	4	-1	x	x
O=C(N/N=C/c1c(O)n(C2CCCCC2)c(=S)[nH]c1=O)c1ccccc1	6	0	2	4.8*	2	-1	3	2
CNC(=O)Oc1cccc(-c2cn3cc(Cl)ccc3n2)c1	13*	-6	15*	5.8*	4	2.5*	14*	5.1*	LXR ag=2;hcDAF12 ag=16*
O=c1[nH]c(=S)n(C2CC2)c(O)c1C=NCc1ccc(F)cc1	1	1	-2	0	-5	-1	x	x
CCCC(C)C1C(C#N)=C(N)Oc2c1c(=O)oc1ccccc21 (centres undefined)	-1	1	-1	0	-1	-1	x	x
COc1ccc(CCNC2CCCCC2)cc1	-1	-1	-1	0	2	-2	x	x
N=C1c2ccccc2CN1NC(=O)c1ccccc1	5	0	-1	0	0	0	x	x
CN(C(=O)Oc1cccc2ccccc12)C1C=CCC1 (centres undefined)	7	0	2	0	9.9*	0	x	x	SMARCA2 act conf=4;VP16 Luc act=4
CN(C)C(=S)SSC(=S)N(C)C	-5	0	-2	-1	15*	-2	x	x	SMARCA2 act conf=-15;VP16 Luc act=16*
SMILES	hgDAF12 agonist	DAX1 inh-1	hcDAF12 agonist	DAX1 inh-2	SMARCA2 activ	ssDAF-12 act	DAX1 conf	SF1 mutant ctr	others
O=C(O)C(Br)Br	4	x	1	1	-2	0	x	x
CN1CCN(c2ccc3c(c2)S(=O)(=O)c2ccccc2C3=O)CC1	1	2	4	2	8.6*	0	x	x	SMARCA2 act conf=8.2*;VP16 Luc act=8.8*
CCCCn1c(O)c(C(C)=NC(Cc2c[nH]c3ccccc23)C(=O)OC)c(=O)[nH]c1=O (centres undefined)	3	2	1	0	-5	-1	x	x
Cc1c(OC(=O)N(C)C)ccc2c1O/C(=C\c1ccco1)C2=O	2	4	-3	0	8.2*	-1	x	x	SMARCA2 act conf=4;VP16 Luc act=5.9*
C[C@H]1[C@@H](c2ccccc2)O[C@@H](c2ccccc2Br)N1C	-2	0	-3	0	0	-1	x	x
COc1ccc2[nH]c(C)c(CCNCc3cc(OC)c(OC)c(OC)c3)c2c1	-2	0	-1	-1	-2	-2	x	x
